Reference: PubChem BioAssay AID1117319 (Southern Research Institute, 2015)
“And” between values parts separate entries of the source, which are not always exact repeats. Equal values may be shown once. In all, about 260,000 compounds went through this assay and about 1,500 (0.58%) were called active. Not shown: some 5% with an inconclusive outcome.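 The calls were made as follows: active = inhibition above a set limit at one or more doses, reproduced on every date tested; inconclusive = results disagree between test dates, or hit never tested in dose response; inactive = the rest.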 Only a sample is shown. Potency and affinity values are given separately.

Target: Virion infectivity factor (Human immunodeficiency virus type 1 group M subtype B (isolate BH10)) + Virion infectivity factor (Human immunodeficiency virus type 1 group M subtype B (isolate BRU/LAI)) + Virion infectivity factor (Human immunodeficiency virus type 1 group M subtype B (isolate PCV12)) + Virion infectivity factor (Human immunodeficiency virus type 1 group M subtype B (isolate HXB2)) + DNA dC->dU-editing enzyme APOBEC-3G (Homo sapiens) (UniProt P69720+P69721+P69722+P69723+Q9HC16)
Experiment: HIV-1 Vif–A3G interaction blockers – biochemical, TR-FRET, GST-Vif 1-94, biotin-A3G peptide, dose response retest, primary screen (AID 1117319);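 also: Vif residues 1-94 fused to GST binding biotinylated APOBEC3G peptide 110-148; 0% = full assay without inhibitor and 100% = GST in place of GST-Vif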
Conditions: TR-FRET GST-Vif / biotin-A3G peptide binding; stronger effect = higher value

inhibition, inactive:
Cc1cccc(N2C(=O)CC(N3CCN(c4ccccc4)CC3)C2=O)c1 (stereo unspecified) 6.83%
Cc1ccccc1N=C1NC(=O)CS1 -1.84%
Cc1ccc(N=C2NC(=O)CS2)cc1 32.9%
CCOC(=O)C(NC(=O)c1cccc(Cl)c1)(Nc1sc2c(c1C(N)=O)CCC2)C(F)(F)F (stereo unspecified) 30.9%
Nc1nc2nc(-c3ccc(F)cc3)cc(C(F)(F)F)n2n1 12.1%
COc1ccc(NS(=O)(=O)c2cccc(C(=O)NNC(=O)c3cccc(NC(C)=O)c3)c2)cc1 2.28%
COc1ccc(NS(=O)(=O)c2cccc(C(=O)NNC(=O)c3ccccc3O)c2)cc1 9.79%
CCc1ccc(N(C(=O)CNC(=O)c2ccco2)C(C(=O)NCC2CCCO2)c2ccccc2)cc1 (stereo unspecified) 6.06%
O=C(CCNC(=O)c1ccccc1Cl)Nc1nc(-c2ccccc2Cl)cs1 15.5%
NC(=O)c1ccc(-n2nnnc2SCc2ccccc2)cc1 -2.97%
COC(=O)c1ccccc1-c1ccc(C=O)o1 -12.2%
COC(=O)c1ccccc1-c1ccc(/C=N/NC(N)=O)o1 -4.17%
COc1cc(/C=C(\C#N)c2ccccn2)cc(OC)c1O 7.21%
COc1cc(C(=O)Oc2cccc(C=O)c2)cc(OC)c1OC 8.54%
CCc1ccc(OCc2nnc(SCc3ccc(C(=O)O)cc3)o2)cc1 -1.45%
O=C(O)c1ccc(CSc2nnc(COc3ccccc3)o2)cc1 -5.6%
CSCCC(NC(=O)c1ccccc1Cl)C(=O)N1CCN(c2ccccn2)CC1 (stereo unspecified) -6.33%
COc1ccc(-c2noc(CCC(=O)N3CCN(c4cccc(C(F)(F)F)c4)CC3)n2)cc1 22.9% and -0.11%
CC(C)N(Cc1ccccc1)C(=O)COC(=O)C1CCN(c2ccc(C(F)(F)F)cn2)CC1 -3.12%
Oc1ccc2ccccc2c1Br 0.97%
O=C1C(=O)c2c(ccc3ccccc23)-c2ccccc21 -6.35%
CCCCCCCCC#Cc1nc(C)ccc1OC -3.1%
CCOC(=O)N1C2=NC(C(=O)OC)=C(C(=O)OC)[C@@H]3Nc4ccccc4[C@]23C[C@H]1C(=O)OC 4.32%
C[C@H]1CN([C@@H](C)CO)C(=O)CCCn2nncc2CO[C@@H]1CN(C)C(=O)NC1CCCCC1 1.5%
O=C(O)c1ccccc1C(=O)Nc1ccc(-n2nccc2C(F)(F)F)cc1 -1.72%
O=C(CNc1ccc(F)cc1)N/N=C1\CCCc2ccccc21 -0.54%
COC(=O)CSc1nc(N)nc(C)c1Cl -8.89%
CC1=C(C(=O)N2CCOCC2)C(c2ccc(O)cc2)NC(=S)N1 (stereo unspecified) 17.4%
c1ccc2c3c(cc(N4CCOCC4)c2c1)OC1(N2CCOCC2)CCCCC1O3 (stereo unspecified) -2.4%
COc1cc(OC)cc(C(=O)N[C@H](C(=O)Nc2cc(C)cc(C)c2)C(C)C)c1 -1.59%
COc1ccc(OC)c2[nH]c(=O)c(CCNC(=O)C(=O)c3c(C)[nH]c4ccccc34)cc12 2.37%
CC[n+]1cccc(-c2nc3ccccc3s2)c1 5.45%
COC(=O)CSc1nnc(CNC(=O)c2cccc(C)c2)n1-c1ccccc1OC 6.5%
CCOC(=O)CSc1nnc(CNC(=O)Cc2ccccc2)n1-c1ccccc1OC -6.46%
Cc1ccc(CNC(=O)C2CC2c2ccccc2)cc1 (stereo unspecified) -6.49%
CN(CC(=O)Nc1c(Cl)cccc1Cl)C(=O)Cc1ccsc1 -2.32%
Cc1cc(NC(=O)C2CC(c3ccc(F)cc3)=NO2)no1 (stereo unspecified) 0.56%
CCc1cc2cccc(C)c2nc1SCC(=O)Nc1nonc1C 32.8%
COc1cc(S(=O)(=O)N(Cc2ccccn2)Cc2ccco2)ccc1-n1cnnn1 -2.53%
COc1ccccc1CN(Cc1ccco1)S(=O)(=O)c1ccc(-n2cnnn2)c(OC)c1 0.86%
CN[C@H]1C[C@H]2c3[nH]c4ccccc4c3CCN2C(=O)[C@H]1[C@H](C)O -5.11%
O=[N+]([O-])c1cc(F)c(N2CCCCC2)cc1N1CCOCC1 8.86%
N#Cc1cc(N2CCCCC2)c([N+](=O)[O-])cc1C#N -2.18%
CCN(c1ccccc1)S(=O)(=O)c1ccc(Oc2ccccc2)c(N)c1 2.08%
COc1ccc(C2=NOC(C(=O)NCc3cccs3)C2)cc1 (stereo unspecified) -3.82%
COc1cccc(C2=NOC(C(=O)NCc3cccs3)C2)c1 (stereo unspecified) -3.08%
COc1cc(-n2c(C)nc3ncn(-c4ccccc4)c3c2=O)cc(OC)c1OC 2.62%
CC(=O)Nc1ccc(OCC(O)Cn2cccn2)cc1 (stereo unspecified) -6.52%
CCCN(CC(=O)Nc1ccccc1C)C(=O)C1CCN(C(=O)Nc2ccccc2)CC1 -0.04%
O=C(Oc1ccccc1)c1cccc(N2C(=O)CCC2=O)c1 -0.79%
N#Cc1c(Nc2cccc(F)c2)sc2c(O)cc(=O)[nH]c12 -5.54%
CS(=O)(=O)N(CC(=O)Nc1ccc2c(c1)OCCO2)Cc1ccccc1 24.5%
O=C(CCc1ccc(S(=O)(=O)NCCc2ccccc2)cc1)NCc1ccc2c(c1)OCO2 -2.37%
CS(=O)(=O)N(CCc1ccccc1)CC(=O)Nc1ccc2c(c1)OCO2 13.8%
CCCNS(=O)(=O)c1ccc(CCC(=O)Nc2ccc3c(c2)OCO3)cc1 2.82%
CC1(C)Cc2c(sc3nc(SCC(=O)N4CCOCC4)nc(N)c23)CO1 3.98%
CSc1nc(C)cc(OCC(=O)n2nc(C)cc2C)n1 1.86%
CC(=O)Nc1sc2c(c1C(c1ccccc1)N1CCOCC1)CCCC2 (stereo unspecified) 5.78%
CCOC(=O)c1ccc(NC(=O)C(=O)NCc2ccncc2)cc1 27%
CC(=O)OCCNc1cc(N2CCN(C)CC2)c2noc3c2c1C(=O)c1ccccc1-3 3.2%
O=[N+]([O-])c1c(NCCO)cc(N2CCC3(CC2)OCCO3)c2nonc12 -8.02%
